# Several values for one entry are separate records, joined by “and”; a condition that tells them apart may be missing. Identical values can stand only once. A number with no mark means an inactive call. Records with an inconclusive call do not appear. A call without a number means that no potency is given here. Activity calls are given as the source filed them. Unless noted, calls follow the shape of the dose curve; as a rule, active = well fitted curve in the direction sought with a large enough effect; inconclusive = small, poorly fitted or top-dose-only effect, or another doubt; inactive = no such curve, though single readings can be large; an effect the other way counts as inactive or inconclusive.
# Legend:
# [1] = S16 Schwann cell viability assay (CellTiter-Glo assay) (AID 624031); conditions: S16 rat Schwann cells viability, 24 h; series mostly up to 57.5 µM;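 also: cellular ATP luminescence as a viability measure; nearly all actives have a fitted effect of over 70% in size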
# In short: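 Native S16 Schwann cells (rat), serum-containing medium, overnight attachment then 24 h drug exposure at 37 °C/5% CO2. CellTiter-Glo ATP signal; normalized to cell-free and vehicle wells.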
# [2] = S16 Schwann cell PMP22 intronic element firefly luciferase assay (AID 624032); conditions: S16 rat Schwann cells, PMP22 element FLuc, 24 h; series mostly up to 57.5 µM; also: nearly all actives have a fitted effect of over 30% in size
# In short: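 Luciferase reporter of PMP22 intronic-element expression in stably transfected S16 rat Schwann cells, read by ONE-Glo luminescence after 24 h compound exposure at 37 C. Activity scaled between DMSO (0%) and positive-control PTC124; concentration-effect curves quality-classified.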
# [3] = qHTS assay for small molecule agonists of the antioxidant response element (ARE) signaling pathway (AID 651741; active = well fitted activation curve with a large enough effect in the signal ratio; the % refers to the signal ratio; also: potency is read from the fitted curve at half-maximal effect); conditions: HepG2 ARE-bla reporter, beta-lactamase FRET ratio, 16 h; series mostly up to 96 µM
# In short: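 Seeding 2,000 ARE-bla HepG2 cells per well preceded a 5 h incubation at 37 C/5% CO2 and a 16 h compound exposure at 37 C. Beta-lactamase reporter activity was then quantified by fluorescence after 2 h with LiveBLAzer B/G FRET substrate.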
# [4] = qHTS assay for small molecule activators of the p53 signaling pathway (AID 651743; active = well fitted activation curve with a large enough effect in the signal ratio, not every such curve was filed as active; the % refers to the signal ratio); conditions: HCT-116 p53RE-bla, beta-lactamase FRET ratio, 16 h; activation: stronger effect = higher value
# In short: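 Screen for p53 pathway agonists uses stably transfected p53RE-bla HCT-116 cells, 4,000 per well, treated 16 h at 37 C with compounds in DMSO.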
# [5] = biological target: Glutaminase kidney isoform, mitochondrial (Homo sapiens) (UniProt O94925); assay: qHTS for Inhibitors of Glutaminase (GLS): LOPAC Validation (AID 624146); conditions: glutaminase enzyme activity inhibition; series mostly up to 46.1 µM;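 also: glutamate product detected by oxidase and peroxidase coupled Amplex red fluorescence gain; nearly all actives have a fitted effect of over 60% in size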
# In short: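 hKGA in 45 mM KH2PO4 pH 8.2, 0.02% Tween-20 with pin-transferred compounds; 1 mM L-glutamine (stock) plus glutamate oxidase/HRP/Amplex Red coupling added. Fluorescence read initially and after 30 min at RT.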
# [6] = qHTS of Trypanosoma Brucei Inhibitors: LOPAC Validation (AID 624147); conditions: purified enzyme assay, luminescence, 45 min; series mostly up to 57.5 µM
# In short: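 In this concentration-response screen, enzyme-free wells defined baseline while DMSO plates tracked drift. Each reaction combined TbPYK, substrate, compound and 130 uM ADP for 45 min at room temperature. Kinase-Glo Plus luminescence gave the signal.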
# [7] = biological target: Glucagon-like peptide 1 receptor (Homo sapiens) (UniProt P43220); assay: qHTS of GLP-1 Receptor Agonists: LOPAC Validation (AID 624148); conditions: GLP-1R agonist cell assay; series mostly up to 46.1 µM;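 also: luminescence from a luciferase reporter switched on by cAMP; higher luminescence signal means agonism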
# In short: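 Agonism scored as increased luciferase luminescence driven by cAMP in HEK293 clones carrying GLP-1R. Cells settled 12 hours, received compound for 4-6 hr at 37 deg C, 5% CO2, and were read after 12 min detection reagent at RT.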
# [8] = qHTS of Nrf2 Activators: LOPAC Validation (AID 624149); conditions: Nrf2/ARE reporter cell assay; series mostly up to 46.1 µM
# In short: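 ARE reporter activation measured in AREc32 firefly luciferase cells after 24 hr compound exposure; Steady-Glo luminescence.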
# [9] = HTS Assay for Allosteric Antagonists of the Human D2 Dopamine Receptor: Hit Validation in HTRF (AID 624455); conditions: Cells stably expressing D1 dopamine receptor, inhibition mode; series mostly up to 46.1 µM;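 also: stable D1 dopamine receptor cell line scored for blocking the D1 response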
# In short: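 Signal from an HTRF read-out in D1-expressing stable cells gave hit activity as inhibition of the D1 response.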
# [10] = S16 Schwann cell PMP22 intronic element beta-lactamase assay (AID 624044; calls by dose curve; also: nearly all actives have a fitted effect of over 15% in size); conditions: S16 rat Schwann cells, PMP22 element beta-lactamase FRET, 24 h; series mostly up to 38.3 µM
# In short: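 Rat S16 Schwann cells with beta-Lac driven by a PMP22 intronic element, compound-treated 24 h at 37 °C. LiveBLAzer FRET B/G read: 460 nm normalized to potassium clavulanate vs DMSO; 535 nm FRET as viability; concentration-effect curves classified.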
# Chain of Glucagon-like peptide 1 receptor (Homo sapiens) (P43220 whole entry, looked up): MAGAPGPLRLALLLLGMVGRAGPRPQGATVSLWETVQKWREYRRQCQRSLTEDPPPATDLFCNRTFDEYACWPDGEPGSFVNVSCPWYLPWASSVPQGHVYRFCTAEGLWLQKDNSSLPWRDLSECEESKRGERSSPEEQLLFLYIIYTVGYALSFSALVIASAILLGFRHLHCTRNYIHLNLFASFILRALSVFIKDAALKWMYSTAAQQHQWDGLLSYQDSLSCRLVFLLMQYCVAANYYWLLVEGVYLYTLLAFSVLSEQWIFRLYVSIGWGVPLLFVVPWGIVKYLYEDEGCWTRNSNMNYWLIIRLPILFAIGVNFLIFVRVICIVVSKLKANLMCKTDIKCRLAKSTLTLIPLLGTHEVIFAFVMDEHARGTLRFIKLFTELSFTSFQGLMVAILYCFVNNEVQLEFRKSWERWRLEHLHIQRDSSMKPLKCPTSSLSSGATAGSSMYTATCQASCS
# Chain of Glutaminase kidney isoform, mitochondrial (Homo sapiens) (O94925 whole entry, looked up, canonical isoform): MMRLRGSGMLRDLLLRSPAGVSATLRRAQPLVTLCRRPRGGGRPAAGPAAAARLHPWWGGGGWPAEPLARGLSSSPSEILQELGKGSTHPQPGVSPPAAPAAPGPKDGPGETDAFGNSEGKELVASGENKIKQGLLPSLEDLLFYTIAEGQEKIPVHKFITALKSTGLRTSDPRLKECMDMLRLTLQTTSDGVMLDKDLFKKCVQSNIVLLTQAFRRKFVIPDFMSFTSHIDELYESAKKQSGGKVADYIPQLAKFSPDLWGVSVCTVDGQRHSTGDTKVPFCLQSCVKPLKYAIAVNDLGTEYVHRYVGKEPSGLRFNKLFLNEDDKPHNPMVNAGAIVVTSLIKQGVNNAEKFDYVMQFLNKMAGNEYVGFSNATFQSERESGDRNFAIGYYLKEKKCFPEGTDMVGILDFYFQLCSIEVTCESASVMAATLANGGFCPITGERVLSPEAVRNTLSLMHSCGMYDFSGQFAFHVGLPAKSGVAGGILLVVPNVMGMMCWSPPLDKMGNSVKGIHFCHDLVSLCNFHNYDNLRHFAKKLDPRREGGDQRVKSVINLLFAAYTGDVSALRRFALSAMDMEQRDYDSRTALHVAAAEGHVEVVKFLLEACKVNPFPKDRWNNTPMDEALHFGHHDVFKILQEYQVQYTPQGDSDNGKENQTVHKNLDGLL
smiles,measurement,setting,value
C/C=C/c1ccc(O)c(OC)c1,Potency,[1],inactive
same,Potency,[2],inactive
same,Potency,[3],30.6 µM (active) and 42.2 µM (active)
same,activation,[4],-3.74% and -0.0356%
CC(C)(C)NC[C@H](O)COc1nsnc1N1CCOCC1,Potency,[1],inactive
same,Potency,[2],inactive
same,outcome,[5],inactive
same,outcome,[6],inactive
same,outcome,[7],inactive
same,outcome,[8],inactive
same,outcome,[9],inactive
CCCCCCCC/C=C\CCCCCCCCN,Potency,[1],inactive
same,Potency,[2],inactive
same,activation,[4],4.37%
CN(C)C(=O)Nc1ccc(Cl)c(Cl)c1,Potency,[1],inactive
same,Potency,[2],inactive
same,activation,[4],3.41%
CC[C@H](c1ccc(O)cc1)[C@@H](CC)c1ccc(O)cc1,Potency,[1],inactive
same,Potency,[10],inactive
CCOC(=O)Nc1ccc2c(c1)N(C(=O)CCN1CCOCC1)c1ccccc1S2,Potency,[1],inactive
same,Potency,[10],inactive
CN=C(N)NCCC[C@H](N)C(=O)O,outcome,[5],inactive
same,outcome,[6],inactive
same,outcome,[7],inactive
same,outcome,[8],inactive
same,outcome,[9],inactive

# Reference: PubChem BioAssay (NCATS)
